Paper PMC7819943, “Rice protein-binding microarrays: a tool to detect cis-acting elements near promoter regions in rice”
The full ranking holds about 68,000 sequences; the median of “fluorescence intensity (a.u.)” is about 9,100, and the highest 2% start at about 16,000. The sample holds the highest values, similar sequences and a random draw of the others, so the mix is not that of the screen.

Each sequence was assayed against OsWRKY34 (Oryza sativa, UniProt Q0JBA9 1-250) (assay: protein-binding microarray (RPBM); PBS, 2% BSA, 51.3 ng/ul salmon testes DNA, 50 uM zinc acetate, 200 nM TF, 25 C, 1 h; high values mean tight binding). Details: protein: recombinant; tags: N-terminal polyhistidine and DsRed monomer fusion (pET32a); label: CyDye5-dUTP incorporated in the synthesized complementary strand; 3' TTTTT single-stranded linker to array surface; dsDNA, one strand shown.
In short: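 A custom Agilent array was converted to double-stranded form by primer extension with Cy5-dUTP and blocked with 2% BSA. Protein at 200 nM in PBS with 2% BSA, salmon testes DNA and 50 µM zinc acetate was applied for 1 h at 25 °C, followed by washing. The proteins were polyhistidine–DsRed N-terminal fusions of transcription factors, expressed in E. coli BL21-CodonPlus and Ni–NTA-purified. The binding signal is per-feature fluorescence intensity (arbitrary units) from an Axon 4000B scanner.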

Sequence of OsWRKY34 (Q0JBA9 entry or part of it): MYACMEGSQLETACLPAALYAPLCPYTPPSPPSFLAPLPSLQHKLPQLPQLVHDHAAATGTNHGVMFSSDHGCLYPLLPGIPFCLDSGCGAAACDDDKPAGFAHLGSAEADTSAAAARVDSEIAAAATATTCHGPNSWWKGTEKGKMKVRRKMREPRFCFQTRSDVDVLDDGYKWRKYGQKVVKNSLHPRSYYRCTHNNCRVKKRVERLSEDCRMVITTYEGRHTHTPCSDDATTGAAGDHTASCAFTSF

Sequence	binding signal
GTTTTGTATGGTTCTCTGGATATATTACTGCCTGTAAATTCGGAGTCACCTAGTGCAG	8320 fluorescence intensity (a.u.)
TTTCTTCCATACTGAAATGTGTATCTTAGCTACTGAAGCTCGGAGTCACCTAGTGCAG	8440 fluorescence intensity (a.u.)
CGCTGTTCAGACGTTGACTCTCGTTGTTTTTATAGTTTTTCGGAGTCACCTAGTGCAG	14600 fluorescence intensity (a.u.)
GGAGGAGGAGGTGGTGGTGGTGGTGAAGCCGCGGAGGTGCCGGAGTCACCTAGTGCAG	18000 fluorescence intensity (a.u.)
CTCCGTCCTTAAATATTTGACGTCGTTGACTTTTTTAAACCGGAGTCACCTAGTGCAG	26000 fluorescence intensity (a.u.)
CCTTTCCAAGTCGGTCGGGGTAGCTGGGTTGTCTCGCCGGCGGAGTCACCTAGTGCAG	12300 fluorescence intensity (a.u.)
TTCACGTTCAATGTTTGACCGTTCGTCTTATTTGAAAATTCGGAGTCACCTAGTGCAG	8550 fluorescence intensity (a.u.)
TCGGTGGGTGGTTGGGGATATTGCAAAAAGTATATAAAAACGGAGTCACCTAGTGCAG	15800 fluorescence intensity (a.u.)
ATGTTTACGTGCAACACATTATGGTTCTCTTCTCTGTAAACGGAGTCACCTAGTGCAG	8230 fluorescence intensity (a.u.)
TTTTTGTCTTATTGTTTTGTTTATTTTATTTCAGTTTATTCGGAGTCACCTAGTGCAG	9760 fluorescence intensity (a.u.)
CCCTTTTTTATACCGTGGCATATCTCTCTGCATTTAATCTCGGAGTCACCTAGTGCAG	13700 fluorescence intensity (a.u.)
GAGCGGGGAGGCGGCGGATCTAGGGTTTGGTTGGGTTTTTCGGAGTCACCTAGTGCAG	15300 fluorescence intensity (a.u.)
AAACGCTATTGACTTTTTTTATAAATGTATGACCATTCGTCGGAGTCACCTAGTGCAG	10400 fluorescence intensity (a.u.)
TCTCCTCCATCATCGCAGCCAACTCCAACATCCTGAGCTCCGGAGTCACCTAGTGCAG	9510 fluorescence intensity (a.u.)
TTATCAAAAGTACTTTTTAAGTATGACTTCTCCGTTTTTACGGAGTCACCTAGTGCAG	8280 fluorescence intensity (a.u.)
TTCTTTTTATATTTTCTTTTGTTGGTTTTTTTCGTCTCAACGGAGTCACCTAGTGCAG	13200 fluorescence intensity (a.u.)
ATCCTTTTCTTTGGCAGTCCTTGATCCCAGATCCACATTTCGGAGTCACCTAGTGCAG	9820 fluorescence intensity (a.u.)
ACTTTTACATAGAATTTTTTTTTGAACACACCGTTTAGCACGGAGTCACCTAGTGCAG	8510 fluorescence intensity (a.u.)
GCGTCTGGGGCCTCGGGCGGCGCGCGCGGGGAGGGGCGTGCGGAGTCACCTAGTGCAG	10500 fluorescence intensity (a.u.)
TTTACCTCTCTGCCGGCCTTTGCACGCTTGTAGCCCACCACGGAGTCACCTAGTGCAG	9670 fluorescence intensity (a.u.)
CGGTTGCTCCTTTGCCTAATCACTCAATTCCAGTAACTTTCGGAGTCACCTAGTGCAG	8760 fluorescence intensity (a.u.)

Sequence	binding signal
TAGAAGAGCGCGTTGACACCGTTGACTTTGGATTTTCCGTCGGAGTCACCTAGTGCAG	18700 fluorescence intensity (a.u.)
GGTGGTCTTCTTTTTTTGCGGTGGAGTTGGATTTGGGTTGCGGAGTCACCTAGTGCAG	13000 fluorescence intensity (a.u.)
TCCTCTTCTTTTCTCTCCCTCCGCCACTCGACGCCCAACCCGGAGTCACCTAGTGCAG	9310 fluorescence intensity (a.u.)
TGGTTTTATAGGCGTGGGGTGTGGAGCTTCGAGGGGAAGGCGGAGTCACCTAGTGCAG	13900 fluorescence intensity (a.u.)
GGCGAGCGCGTCGTGGAGGGCGGGGAGGGAGTCGGGCTGGCGGAGTCACCTAGTGCAG	14400 fluorescence intensity (a.u.)
TTTGCGGGTGGAGTTTTTTAAGTTTTTGGATTTCCTGTTTCGGAGTCACCTAGTGCAG	11700 fluorescence intensity (a.u.)
GCTCTGAATTTTATTTTTTCCGCTTCTTGATTTCTTCGTTCGGAGTCACCTAGTGCAG	9450 fluorescence intensity (a.u.)
GTATGGTACAGCACATTTCTCTGTTCAAGTGTTCATTATGCGGAGTCACCTAGTGCAG	8610 fluorescence intensity (a.u.)
AGAGATCGGGGTTTGGTTTTTTGGAGGGGAGAGCGGAGTGCGGAGTCACCTAGTGCAG	10200 fluorescence intensity (a.u.)
AATCTACACTAATTCTTCTGGTCTACACATTAAGTTATGACGGAGTCACCTAGTGCAG	8670 fluorescence intensity (a.u.)
TCTCTTTTCTCATTTATTCACTTGCCACATCATTTTTCATCGGAGTCACCTAGTGCAG	8900 fluorescence intensity (a.u.)
GACGTGGCTATGGGTGGGCGTTGCGAGCCGGCATTTTATACGGAGTCACCTAGTGCAG	16400 fluorescence intensity (a.u.)
CCCTCCGTATTTTAATGTATGACGCCGTTGACTTTTTGACCGGAGTCACCTAGTGCAG	26800 fluorescence intensity (a.u.)
GACGAGACCGACGCCGTCATCCTCCTTCTCACGCTACCATCGGAGTCACCTAGTGCAG	8040 fluorescence intensity (a.u.)
AACCCTCGCTTTCTTTGATAATCATTCCTAACTGCCTGGTCGGAGTCACCTAGTGCAG	8170 fluorescence intensity (a.u.)
CACTAAAGTTTCATTGGGTTTTCAGTTTTCACTTCATTATCGGAGTCACCTAGTGCAG	10700 fluorescence intensity (a.u.)
CCACCAGCGATTTGGCCCGATCTCATCCCACCAGCGATTTCGGAGTCACCTAGTGCAG	8430 fluorescence intensity (a.u.)
TACTCCCTCCGTTTTTTAATAGATGACGCCGTTGACTTTTCGGAGTCACCTAGTGCAG	16100 fluorescence intensity (a.u.)
GGCTGCTATATTGACCTTGCTCTTATTCCTTCATTCAATTCGGAGTCACCTAGTGCAG	10500 fluorescence intensity (a.u.)
AACCTACTAGCTAGCTTAGTGTACTCTGTGTACTGTATATCGGAGTCACCTAGTGCAG	8190 fluorescence intensity (a.u.)
AGAACGAACAGTCAAACATATGCTAAAAAGTCAACGGTGTCGGAGTCACCTAGTGCAG	10200 fluorescence intensity (a.u.)

Sequence	binding signal
CCTCTATTTCATATTATACGTCGTTGACTTTTTTCTTAGTCGGAGTCACCTAGTGCAG	17400 fluorescence intensity (a.u.)
CATATACTCCCTCCGTTTTTTAATAGATGACGCCGTTGACCGGAGTCACCTAGTGCAG	12300 fluorescence intensity (a.u.)
TTTTTTTATTTTTTTTGAAATATTTTTTGTTGGGTTTTTTCGGAGTCACCTAGTGCAG	13100 fluorescence intensity (a.u.)
CTCTCTTTCTCTTCCATTTCTTGAAACTTGTATGGAGGTTCGGAGTCACCTAGTGCAG	9410 fluorescence intensity (a.u.)
AGTAGTCTCCGTCTTCGTCCTCTTCCTTCTTGTTTAATAACGGAGTCACCTAGTGCAG	8930 fluorescence intensity (a.u.)
CGATGACAAGTTGACGCACCTTGGGTGTACTTTTTCCTTCCGGAGTCACCTAGTGCAG	8280 fluorescence intensity (a.u.)
ACCCCACCTGTCAGACAACCCCACCGCCGCTTCGCTTCACCGGAGTCACCTAGTGCAG	17300 fluorescence intensity (a.u.)
ACACAGGCAGCAGTAGCACCTCGATCCATCTACCATTTTACGGAGTCACCTAGTGCAG	10200 fluorescence intensity (a.u.)
TATGGTATTTGGGTTAAAGAACGAAAATCGAACTCGCTGTCGGAGTCACCTAGTGCAG	8160 fluorescence intensity (a.u.)
TTGCTCGTATTTTCTCCCCAAAGTCATCAACTTTGATGCTCGGAGTCACCTAGTGCAG	19000 fluorescence intensity (a.u.)
GAGCATCACAAGTCGCGACCTCACAGGGAGGGGCGGCGGCCGGAGTCACCTAGTGCAG	9060 fluorescence intensity (a.u.)
GTGTCTTGTGCGTTTGCTCTCTCGCGAACCATTCCACAGACGGAGTCACCTAGTGCAG	8380 fluorescence intensity (a.u.)
TGCTCAACATCCATCTTTCTTTCTTTCTTTTTCTCTTTTTCGGAGTCACCTAGTGCAG	11300 fluorescence intensity (a.u.)
GGCGTTATATCTGGTTTTGTGGCTGAGGGAGGTAATTTAGCGGAGTCACCTAGTGCAG	11700 fluorescence intensity (a.u.)
CCTCGAGCTGTGCACGGCTGGTTCGTCTCGCGCCGCTTATCGGAGTCACCTAGTGCAG	10900 fluorescence intensity (a.u.)
GGGAGCGGCGGAGGAGGAGGGCGCGGCGGCGGTGGGGTGGCGGAGTCACCTAGTGCAG	18100 fluorescence intensity (a.u.)
GATTGTATATGCCTGATAGGACTAGTTAGTGTGTTTTCTTCGGAGTCACCTAGTGCAG	9220 fluorescence intensity (a.u.)
GGAGTGTTTCTGTTGTTGCATGTGATGAGTGCATTATCATCGGAGTCACCTAGTGCAG	11000 fluorescence intensity (a.u.)
AATGGTTTTATCGTTTTACGTGTGTACACCACTTATATATCGGAGTCACCTAGTGCAG	8060 fluorescence intensity (a.u.)
AGGAGGTGTTGTTTCTTGCGATCTTGGGTTGATTGATATGCGGAGTCACCTAGTGCAG	8460 fluorescence intensity (a.u.)
GTGTTGGTGGCTCTGGCTGCGTCGACGTGCGCAGGGCGTTCGGAGTCACCTAGTGCAG	8050 fluorescence intensity (a.u.)

Sequence	binding signal
GCCTCTCGTGGGCCGTCGCCGCCCACCCGCCCGGACACGTCGGAGTCACCTAGTGCAG	8380 fluorescence intensity (a.u.)
TTCCACAGAGTCAAGTCCACAGAACGTATGCTCCATGTTCCGGAGTCACCTAGTGCAG	8160 fluorescence intensity (a.u.)
GACTATCTTGTCGTTCGGTCCAAAAACCGGCGCCTTATGACGGAGTCACCTAGTGCAG	8300 fluorescence intensity (a.u.)
TGCTTCTTGGACATCGCATCATATTTAAGCATGTTTTCCTCGGAGTCACCTAGTGCAG	10500 fluorescence intensity (a.u.)
GGGGATTTTTTTTTCGGATCCAGAACGATCAGAGAGGGAGCGGAGTCACCTAGTGCAG	9300 fluorescence intensity (a.u.)
CCTCATCCGCTGCTCTGCTCCCACCATTGCTGCTCTCTCTCGGAGTCACCTAGTGCAG	17700 fluorescence intensity (a.u.)
CTTTCCTGCACCTCCACTTTATTTAGTTCATTAATTGAATCGGAGTCACCTAGTGCAG	8660 fluorescence intensity (a.u.)
CATCATACAGTAACAGCACAAGCACACACTACACGCACTCCGGAGTCACCTAGTGCAG	8640 fluorescence intensity (a.u.)
ATCTTCTATTCACGGCTTGCCATCTGTGCACTGTAATTTTCGGAGTCACCTAGTGCAG	9850 fluorescence intensity (a.u.)
AGCGAGCGACGGGCGGGGCGGAGCGGGGCGGGGCTGCATTCGGAGTCACCTAGTGCAG	16700 fluorescence intensity (a.u.)
GATTGACTTGCCAAACATTTTACATGCGTTTATTGTACCACGGAGTCACCTAGTGCAG	9920 fluorescence intensity (a.u.)
GTCTACTTGTTTGGTGTAATTTATTTTTTTTCTTTCGCTTCGGAGTCACCTAGTGCAG	9740 fluorescence intensity (a.u.)
CTGCCTGTCCCTTTCCTGCATCCATCCATCCATCTTGATCCGGAGTCACCTAGTGCAG	10600 fluorescence intensity (a.u.)
ACTTTGTTTACACGGTGGTTCTCTCCTTTTCTTCTTCTCACGGAGTCACCTAGTGCAG	8480 fluorescence intensity (a.u.)
ATTTTTTTTAAAAGTAGTTCTTCTGTTTCATATTATAATACGGAGTCACCTAGTGCAG	9230 fluorescence intensity (a.u.)
AGATGACGCCGTTGACTTTTTCTTACATATTTGACCATTCCGGAGTCACCTAGTGCAG	25400 fluorescence intensity (a.u.)
TCGAGAGGTGGGGAGGGGAGGGGAGCAGAGGGCGGCATCGCGGAGTCACCTAGTGCAG	18600 fluorescence intensity (a.u.)
CGGCAGTGTTCTTTTTTTTTTACACGCGTTTTTTTTTACACGGAGTCACCTAGTGCAG	10800 fluorescence intensity (a.u.)
CTTGGCTGTTCTTGGGTGGGTGAGGTGGGGCGGTCGGATCCGGAGTCACCTAGTGCAG	17100 fluorescence intensity (a.u.)
TTCTTATTTGCAAGTATACTGTTTTGCTTTTCTCTCTAATCGGAGTCACCTAGTGCAG	9690 fluorescence intensity (a.u.)
TGCGAGTTCGTCGCCGCCTCCGCCGATCTCCATCAGGCGACGGAGTCACCTAGTGCAG	9610 fluorescence intensity (a.u.)
